Measured values from the supplement of paper PMC3545927.
Some of the results follow. The hit rate among all sequences tested is not known here.

Target: furin, P09958
Assay: furin cleavage Z-score vs untreated control; higher = more cleavage, active = 3.5 or more, inactive = 1 or less, 8 variable residues between constant flanks
Procedure, shortened: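 Furin-free reactions served as the baseline for the cleavage Z-score, which is the log read count lowess-adjusted and scaled by median absolute deviation. Counts came from released DNA, adapter-tagged by PCR and sequenced. Purified furin had cut 8-mer peptides fused to a cDNA oligonucleotide on magnetic beads during 7.5, 15 or 30 min at 1:10 enzyme:substrate.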
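Also: purified furin at 1:10 enzyme:substrate in 50 mM HEPES pH 7.5.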

Chain of furin, P09958 (P09958 whole entry): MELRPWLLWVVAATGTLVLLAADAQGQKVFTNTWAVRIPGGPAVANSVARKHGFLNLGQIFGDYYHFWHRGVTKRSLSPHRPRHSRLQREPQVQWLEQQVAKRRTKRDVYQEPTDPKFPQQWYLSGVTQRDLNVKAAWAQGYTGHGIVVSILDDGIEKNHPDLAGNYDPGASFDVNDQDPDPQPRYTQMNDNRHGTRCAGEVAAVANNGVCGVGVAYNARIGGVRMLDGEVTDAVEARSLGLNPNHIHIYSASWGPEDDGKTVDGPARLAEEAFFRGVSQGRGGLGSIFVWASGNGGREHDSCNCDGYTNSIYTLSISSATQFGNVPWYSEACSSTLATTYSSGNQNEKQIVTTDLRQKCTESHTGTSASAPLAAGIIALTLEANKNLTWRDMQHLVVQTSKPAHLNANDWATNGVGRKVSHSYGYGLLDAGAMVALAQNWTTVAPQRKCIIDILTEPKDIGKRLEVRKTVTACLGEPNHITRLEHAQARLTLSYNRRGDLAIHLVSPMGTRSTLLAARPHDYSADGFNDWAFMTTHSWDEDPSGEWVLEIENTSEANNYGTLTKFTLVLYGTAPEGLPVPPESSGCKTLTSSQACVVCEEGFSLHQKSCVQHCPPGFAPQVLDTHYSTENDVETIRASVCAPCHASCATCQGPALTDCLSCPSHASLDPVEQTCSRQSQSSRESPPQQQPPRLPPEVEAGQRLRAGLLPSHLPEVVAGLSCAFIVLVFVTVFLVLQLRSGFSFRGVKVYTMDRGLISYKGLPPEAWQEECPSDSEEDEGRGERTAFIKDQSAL

Sequence | furin cleavage Z-score (7.5 min) | furin cleavage Z-score (15 min) | furin cleavage Z-score (30 min)
CAGRHCVRRSAGNASASA [FS-163] | 3.46 | 4.86 (active) | 4.64 (active)
CAGTTRQRRSAGNASASA [FS-1458] | 9.35 (active) | 9.67 (active) | 7.94 (active)
CAFAERSGRGAGNASASA [FS-1322] | -0.454 (inactive) | 0.465 (inactive) | 0.178 (inactive)
CAGHGRQERSAGNASASA [FS-530] | 1.31 | 3.84 (active) | 3.39
CAFAERQRRSAGNASASA [FS-1588] | 11.1 (active) | 11 (active) | 10.4 (active)
CAGSSGGPLLAGNASASA [HC742] | -1.42 (inactive) | -0.944 (inactive) | -0.396 (inactive)
CAEVPCHRPQAGNASASA [HC2422] | 1.53 | 0.977 (inactive) | -0.457 (inactive)
CAHVCCSMSYAGNASASA [HC1995] | -0.946 (inactive) | -0.551 (inactive) | -0.241 (inactive)
CASTPCSAHGAGNASASA [HC2576] | -0.871 (inactive) | 0.825 (inactive) | -0.885 (inactive)
CAIKLGALTGAGNASASA [HC630] | -0.745 (inactive) | -0.643 (inactive) | -1.94 (inactive)
CAGMMLAEQFAGNASASA [HC1021] | 0.171 (inactive) | 0.335 (inactive) | -0.461 (inactive)
CARHRRLRGPAGNASASA [FS-1825] | -1.67 (inactive) | -0.893 (inactive) | -1.28 (inactive)
CARHRRQRRSAGNASASA [FS-707] | 10.1 (active) | 10.5 (active) | 8.1 (active)
CASCARHRRSAGNASASA [FS-90] | 4.64 (active) | 3.79 (active) | 4.71 (active)
CASKRDHRRSAGNASASA [FS-1411] | 1.79 | -0.35 (inactive) | 0.449 (inactive)
CAMEECSQKLAGNASASA [HC1754] | 1.17 | 0.659 (inactive) | 1.26
CARDGRDGTPAGNASASA [FS-2000] | 0.0974 (inactive) | -0.249 (inactive) | 0.34 (inactive)
CATTMRSPVFAGNASASA [HC762] | -1.56 (inactive) | -0.725 (inactive) | -0.54 (inactive)
CARMRRDGWPAGNASASA [FS-2723] | 2.95 | 4.8 (active) | 5.65 (active)
CARMRRALVFAGNASASA [FS-3001] | 4.84 (active) | 4.35 (active) | 6.45 (active)
CARMRRRPGPAGNASASA [FS-2725] | 0.305 (inactive) | 1.58 | 1.1
CARMRRPPGGAGNASASA [FS-2496] | -0.899 (inactive) | -0.697 (inactive) | -0.784 (inactive)

Sequence | furin cleavage Z-score (7.5 min) | furin cleavage Z-score (15 min) | furin cleavage Z-score (30 min)
CACAWYELTPAGNASASA [HC923] | -0.0785 (inactive) | 0.676 (inactive) | -1.48 (inactive)
CARELRNVGVAGNASASA [FS-1695] | -1.56 (inactive) | 0.756 (inactive) | -0.781 (inactive)
CARFRRGARSAGNASASA [FS-1703] | 10.1 (active) | 10.3 (active) | 8.23 (active)
CAEVVTSTKVAGNASASA [HC2234] | 0.581 (inactive) | 0.63 (inactive) | -0.359 (inactive)
CARMVRSVKVAGNASASA [FS-1754] | 3.01 | 4.69 (active) | 6.85 (active)
CARMTRSVDNAGNASASA [FS-2396] | 10.7 (active) | 10.3 (active) | 7.86 (active)
CARFRRGLDNAGNASASA [FS-1704] | 10.1 (active) | 8.75 (active) | 7.17 (active)
CARTTRSVVHAGNASASA [FS-2837] | -0.34 (inactive) | 0.171 (inactive) | 0.71 (inactive)
CAMHECSQHLAGNASASA [HC1695] | 0.819 (inactive) | 2.72 | 1.59
CAFQVAHLHAAGNASASA [HC772] | -0.105 (inactive) | -0.994 (inactive) | -1.62 (inactive)
CAEVVTSMWVAGNASASA [HC2206] | 0.942 (inactive) | -0.688 (inactive) | -0.185 (inactive)
CACTANHDSPAGNASASA [HC1268] | -0.651 (inactive) | -0.843 (inactive) | -2.03 (inactive)
CADLLEDNVTAGNASASA [HC1433] | 0.275 (inactive) | -2.11 (inactive) | -1.66 (inactive)
CAGNLPGCSFAGNASASA [HC244] | -0.0639 (inactive) | 0.93 (inactive) | -0.123 (inactive)
CALPFRSKRQAGNASASA [FS-684] | 9.98 (active) | 10.9 (active) | 7.98 (active)
CARPKRKGKCAGNASASA [FS-1761] | 0.0893 (inactive) | 0.774 (inactive) | 1.28
CALHKREKRQAGNASASA [FS-1023] | 13.9 (active) | 12.1 (active) | 10.2 (active)
CARPKRSKRQAGNASASA [FS-1068] | 12.3 (active) | 11.8 (active) | 9.11 (active)
CARPKRSHHCAGNASASA [FS-2399] | 4.25 (active) | 6.93 (active) | 6.58 (active)
CAMEECSQHCAGNASASA [HC1780] | 1.81 | -0.183 (inactive) | 1.82
CAYSALHKRQAGNASASA [FS-1505] | 1.15 | -1.98 (inactive) | 1.13
